Laboratory results as given in PubChem BioAssay AID1159580 (chemical genetic matrix, 2015).
In all, about 5,500 compounds went through this assay and about 2,000 (36%) were called active. About 18% were inconclusive and are not listed. Cut-off read from the data, not from the text of the source: active = normalized growth mostly below about 0.91 (no sharp cut-off); inconclusive = no clear call, values can overlap the other calls; inactive = mostly above about 0.92. This is one part of the list.

Assay: chemical genetic growth profiling, strain panel (AID 1159580);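 note: tested at 20 µM; growth read once vehicle control cultures reached saturation at 30 °C; 1 = growth at the plate median or of vehicle wells; lower values mean less growth of the strain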
Conditions: S. cerevisiae deletion strains, growth OD

Measured: normalized growth

C[C@]12CCC(=O)C=C1CCc1ccc(O)cc12
inactive: locus YBR021W, strain FUR4, active compounds read low 1.03 | locus YBR229C, strain ROT2, active compounds read low 1 | locus YCL029C, strain bik1, active compounds read low 0.992 | locus YDL035C, strain GPR1, active compounds read low 1.04 | locus YDL074C, strain BRE1, active compounds read low 1.04 | locus YDL101C, strain DUN1, active compounds read low 1.01 | locus YDL134C, strain PPH21, active compounds read low 1 | locus YDL185W, strain tfp1, active compounds read low 0.992 | locus YDL192W, strain arf1, active compounds read low 0.998 | locus YDR101C, strain arx1, active compounds read low 0.984 | locus YDR150W, strain NUM1, active compounds read low 1 | locus YDR162C, strain NBP2, active compounds read low 1.01 | locus YDR318W, strain mcm21, active compounds read low 0.986 | locus YDR388W, active compounds read low 0.991 | locus YDR502C, strain sam2, active compounds read low 0.968 | locus YEL061C, strain CIN8, active compounds read low 1 | locus YER110C, active compounds read low 0.982 | locus YER155C, strain BEM2, active compounds read low 0.996 | locus YER167W, strain BCK2, active compounds read low 1.02 | locus YGL078C, strain dbp3, active compounds read low 0.995 | locus YGL086W, strain mad1, active compounds read low 0.982 | locus YGL248W, strain PDE1, active compounds read low 0.996 | locus YGR078C, strain PAC10, active compounds read low 0.998 | locus YGR135W, strain pre9, active compounds read low 0.973 | locus YGR252W, strain gcn5, active compounds read low 0.961 | locus YHR030C, strain SLT2, active compounds read low 1.01 | locus YHR079C, strain IRE1 (second series), active compounds read low 0.989 | locus YHR094C, strain hxt1, active compounds read low 0.993 | locus YHR129C, strain ARP1, active compounds read low 1 | locus YHR200W, strain rpn10, active compounds read low 0.989 | locus YIL066C, strain RNR3, active compounds read low 1.02 | locus YIL073C, strain SPO22, active compounds read low 1.04 | locus YIL125W, strain kgd1, active compounds read low 0.987 | locus YIR030C, strain dcg1, active compounds read low 1.01 | locus YJL095W, strain BCK1, active compounds read low 1 | locus YJL134W, strain LCB3, active compounds read low 1.01 | locus YJL168C, strain set2, active compounds read low 0.987 | locus YJL187C, strain SWE1 (second series), active compounds read low 1 | locus YJR043C, strain POL32, active compounds read low 1.01 | locus YKL009W, strain mrt4, active compounds read low 1.03 | locus YKL068W, active compounds read low 0.991 | locus YKL085W, strain MDH1 (second series), active compounds read low 0.999 | locus YKL085W, strain MDH1, active compounds read low 0.999 | locus YKL190W, strain CNB1, active compounds read low 1.01 | locus YKR001C, strain vps1, active compounds read low 0.977 | locus YLR039C, strain RIC1, active compounds read low 1.06 | locus YLR058C, strain SHM2, active compounds read low 1.02 | locus YLR102C, strain apc9, active compounds read low 0.994 | locus YLR262C, strain YPT6, active compounds read low 1.07 | locus YLR268W, strain sec22, active compounds read low 0.98 | locus YLR342W, strain FKS1 (second series), active compounds read low 0.997 | locus YLR371W, strain rom2, active compounds read low 0.994 | locus YLR418C, strain cdc73, active compounds read low 0.982 | locus YML016C, strain PPZ1, active compounds read low 1.01 | locus YML032C, strain rad52, active compounds read low 0.982 | locus YML124C, strain tub3, active compounds read low 0.979 | locus YMR078C, strain ctf18, active compounds read low 0.987 | locus YMR223W, strain ubp8, active compounds read low 0.988 | locus YMR307W, strain GAS1, active compounds read low 1.04 | locus YNL067W, strain RPL9B, active compounds read low 0.999 | locus YNL233W, strain BNI4, active compounds read low 0.99 | locus YNL250W, strain rad50, active compounds read low 1.01 | locus YNL271C, strain bni1, active compounds read low 0.982 | locus YNL298W, strain CLA4, active compounds read low 0.987 | locus YNL307C, strain MCK1, active compounds read low 0.983 | locus YNR052C, strain pop2, active compounds read low 0.982 | locus YOL012C, strain htz1 1.09 | locus YOL147C, strain pex11, active compounds read low 0.994 | locus YOR061W, strain CKA2, active compounds read low 1.03 | locus YOR069W, strain VPS5, active compounds read low 1.01 | locus YOR136W, strain idh2, active compounds read low 0.97 | locus YOR144C, strain elg1, active compounds read low 0.985 | locus YOR184W, strain ser1, active compounds read low 1.03 | locus YOR316C, strain cot1, active compounds read low 0.99 | locus YPL241C, strain CIN2, active compounds read low 1 | locus YPR119W, strain clb2, active compounds read low 0.986 | locus YPR141C, strain kar3, active compounds read low 0.994 | locus YPR163C, strain tif3, active compounds read low 0.984 | locus YPR167C, strain met16, active compounds read low 0.987 | strain wtn01, active compounds read low 0.992
